Assay results reported in PubChem BioAssay AID1159580 (chemical genetic matrix, 2015).
In all, about 5,500 compounds went through this assay and about 2,000 (36%) were called active. Roughly 18% stayed inconclusive and do not appear here. No stated cut-off is given here; in the data, active means normalized growth mostly below about 0.91 (no sharp cut-off); inconclusive means no clear call, values can overlap the other calls; inactive means mostly above about 0.92. This is one part of the list.

Assay: chemical genetic growth profiling, strain panel (AID 1159580);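 further: tested at 20 µM; growth read once vehicle control cultures reached saturation at 30 °C; 1 = growth at the plate median or of vehicle wells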
Conditions: growth OD

Measured: normalized growth

O=C1C=CC(=O)c2c(O)cccc21
active: S. cerevisiae deletion strains, locus YLR262C, strain YPT6 (second series), stronger effect = lower value 0.727 | S. cerevisiae deletion strains, locus YLR320W, strain mms22, stronger effect = lower value 0.851 | S. cerevisiae deletion strains, locus YNL071W, strain lat1, stronger effect = lower value 0.897 | S. cerevisiae deletion strains, locus YOR270C, strain vph1, stronger effect = lower value 0.775
inactive: S. cerevisiae deletion strains, locus YJR043C, strain POL32, stronger effect = lower value 1.01 | S. cerevisiae deletion strains, locus YJR066W, strain TOR1, stronger effect = lower value 0.894 | S. cerevisiae deletion strains, locus YKL009W, strain mrt4, stronger effect = lower value 0.934 | S. cerevisiae deletion strains, locus YKL068W, stronger effect = lower value 0.982 | S. cerevisiae deletion strains, locus YKL085W, strain MDH1 (second series), stronger effect = lower value 0.97 | S. cerevisiae deletion strains, locus YKL085W, strain MDH1, stronger effect = lower value 0.97 | S. cerevisiae deletion strains, locus YKL160W, strain elf1, stronger effect = lower value 1 | S. cerevisiae deletion strains, locus YKL190W, strain CNB1, stronger effect = lower value 0.986 | S. cerevisiae deletion strains, locus YKR001C, strain vps1, stronger effect = lower value 0.938 | S. cerevisiae deletion strains, locus YKR026C, strain gcn3, stronger effect = lower value 0.983 | S. cerevisiae deletion strains, locus YKR091W, strain srl3, stronger effect = lower value 0.983 | S. cerevisiae deletion strains, locus YLL001W, strain dnm1, stronger effect = lower value 0.968 | S. cerevisiae deletion strains, locus YLL026W, stronger effect = lower value 1.01 | S. cerevisiae deletion strains, locus YLL041C, strain sdh2, stronger effect = lower value 1 | S. cerevisiae deletion strains, locus YLR027C, strain aat2, stronger effect = lower value 0.984 | S. cerevisiae deletion strains, locus YLR039C, strain RIC1, stronger effect = lower value 0.699 | S. cerevisiae deletion strains, locus YLR058C, strain SHM2, stronger effect = lower value 0.947 | S. cerevisiae deletion strains, locus YLR102C, strain apc9, stronger effect = lower value 0.989 | S. cerevisiae deletion strains, locus YLR113W, strain HOG1, stronger effect = lower value 0.922 | S. cerevisiae deletion strains, locus YLR221C, strain rsa3, stronger effect = lower value 0.947 | S. cerevisiae deletion strains, locus YLR258W, strain gsy2, stronger effect = lower value 0.979 | S. cerevisiae deletion strains, locus YLR262C, strain YPT6, stronger effect = lower value 0.731 | S. cerevisiae deletion strains, locus YLR268W, strain sec22, stronger effect = lower value 0.995 | S. cerevisiae deletion strains, locus YLR330W, strain CHS5, stronger effect = lower value 1 | S. cerevisiae deletion strains, locus YLR342W, strain FKS1 (second series), stronger effect = lower value 0.967 | S. cerevisiae deletion strains, locus YLR342W, strain FKS1, stronger effect = lower value 0.986 | S. cerevisiae deletion strains, locus YLR357W, strain rsc2, stronger effect = lower value 0.964 | S. cerevisiae deletion strains, locus YLR370C, strain arc18, stronger effect = lower value 0.979 | S. cerevisiae deletion strains, locus YLR384C, strain iki3, stronger effect = lower value 0.957 | S. cerevisiae deletion strains, locus YLR418C, strain cdc73, stronger effect = lower value 0.885 | S. cerevisiae deletion strains, locus YML016C, strain PPZ1, stronger effect = lower value 0.975 | S. cerevisiae deletion strains, locus YML032C, strain rad52, stronger effect = lower value 0.915 | S. cerevisiae deletion strains, locus YML120C, strain ndi1, stronger effect = lower value 0.987 | S. cerevisiae deletion strains, locus YML124C, strain tub3, stronger effect = lower value 0.993 | S. cerevisiae deletion strains, locus YMR058W, strain fet3, stronger effect = lower value 0.983 | S. cerevisiae deletion strains, locus YMR078C, strain ctf18, stronger effect = lower value 0.986 | S. cerevisiae deletion strains, locus YMR125W, strain sto1, stronger effect = lower value 0.991 | S. cerevisiae deletion strains, locus YMR129W, stronger effect = lower value 1.03 | S. cerevisiae deletion strains, locus YMR205C, strain PFK2, stronger effect = lower value 0.91 | S. cerevisiae deletion strains, locus YMR223W, strain ubp8, stronger effect = lower value 0.966 | S. cerevisiae deletion strains, locus YMR231W, strain pep5, stronger effect = lower value 0.975 | S. cerevisiae deletion strains, locus YMR307W, strain GAS1, stronger effect = lower value 0.944 | S. cerevisiae deletion strains, locus YNL067W, strain RPL9B, stronger effect = lower value 0.979 | S. cerevisiae deletion strains, locus YNL153C, strain GIM3, stronger effect = lower value 0.964 | S. cerevisiae deletion strains, locus YNL183C, strain NPR1, stronger effect = lower value 0.932 | S. cerevisiae deletion strains, locus YNL209W, strain ssb2, stronger effect = lower value 0.983 | S. cerevisiae deletion strains, locus YNL233W, strain BNI4, stronger effect = lower value 0.996 | S. cerevisiae deletion strains, locus YNL248C, strain rpa49, stronger effect = lower value 1.08 | S. cerevisiae deletion strains, locus YNL250W, strain rad50, stronger effect = lower value 0.987 | S. cerevisiae deletion strains, locus YNL271C, strain bni1, stronger effect = lower value 0.982 | S. cerevisiae deletion strains, locus YNL298W, strain CLA4, stronger effect = lower value 0.998 | S. cerevisiae deletion strains, locus YNL307C, strain MCK1, stronger effect = lower value 0.994 | S. cerevisiae deletion strains, locus YNL322C, strain KRE1 (second series), stronger effect = lower value 1.01 | S. cerevisiae deletion strains, locus YNR049C, strain mso1, stronger effect = lower value 0.993 | S. cerevisiae deletion strains, locus YNR052C, strain pop2, stronger effect = lower value 1.01 | S. cerevisiae deletion strains, locus YOL012C, strain htz1 1.06 | S. cerevisiae deletion strains, locus YOL147C, strain pex11, stronger effect = lower value 0.994 | S. cerevisiae deletion strains, locus YOR001W, strain rrp6, stronger effect = lower value 0.966 | S. cerevisiae deletion strains, locus YOR061W, strain CKA2, stronger effect = lower value 0.947 | S. cerevisiae deletion strains, locus YOR069W, strain VPS5, stronger effect = lower value 0.981 | S. cerevisiae deletion strains, locus YOR070C, strain gyp1, stronger effect = lower value 0.993 | S. cerevisiae deletion strains, locus YOR080W, strain dia2, stronger effect = lower value 0.971 | S. cerevisiae deletion strains, locus YOR083W, strain WHI5, stronger effect = lower value 0.99 | S. cerevisiae deletion strains, locus YOR106W, strain vam3, stronger effect = lower value 0.91 | S. cerevisiae deletion strains, locus YOR136W, strain idh2, stronger effect = lower value 0.993 | S. cerevisiae deletion strains, locus YOR144C, strain elg1, stronger effect = lower value 0.988 | S. cerevisiae deletion strains, locus YOR184W, strain ser1, stronger effect = lower value 0.984 | S. cerevisiae deletion strains, locus YOR231W, strain MKK1, stronger effect = lower value 0.964 | S. cerevisiae deletion strains, locus YOR265W, strain rbl2, stronger effect = lower value 0.966 | S. cerevisiae deletion strains, locus YOR290C, strain snf2, stronger effect = lower value 0.989 | S. cerevisiae deletion strains, locus YOR316C, strain cot1, stronger effect = lower value 0.99 | S. cerevisiae deletion strains, locus YPL051W, strain arl3, stronger effect = lower value 0.97 | S. cerevisiae deletion strains, locus YPL078C, strain atp4, stronger effect = lower value 0.974 | S. cerevisiae deletion strains, locus YPL106C, strain sse1, stronger effect = lower value 0.881 | S. cerevisiae deletion strains, locus YPL240C, strain hsp82, stronger effect = lower value 0.973 | S. cerevisiae deletion strains, locus YPL241C, strain CIN2, stronger effect = lower value 0.987 | S. cerevisiae deletion strains, locus YPL256C, strain CLN2, stronger effect = lower value 0.94 | S. cerevisiae deletion strains, locus YPR119W, strain clb2, stronger effect = lower value 0.992 | S. cerevisiae deletion strains, locus YPR141C, strain kar3, stronger effect = lower value 0.982 | S. cerevisiae deletion strains, locus YPR163C, strain tif3, stronger effect = lower value 1.01 | S. cerevisiae deletion strains, locus YPR167C, strain met16, stronger effect = lower value 1 | S. cerevisiae deletion strains, strain wtn01, stronger effect = lower value 1.04 | S. cerevisiae strains, strain wild type, stronger effect = lower value 0.987
